Assay [1] has as its target Paired box protein Pax-6 (Homo sapiens) (UniProt P26367). Nature of the assay: ATG_Pax6_CIS: Attagene CIS-FACTORIAL HepG2 Assay for human Paired Box 6 (PAX6) (AID 2282956). Conditions: HepG2 CIS-FACTORIAL PAX6 reporter transcription, RNA readout; actives raise or lower the signal. An outline of the steps: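 DMSO-referenced bidirectional fits of reporter mRNA fluorescence; HepG2 with transient cis-promoter MRTUs, 24 h post-dose, RT-PCR plus capillary electrophoresis detection.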

The nature of assay [2]: ATG_PXRE_CIS: Attagene CIS-FACTORIAL HepG2 Assay for human Pregnane X Receptor Element (PXRE) (AID 2282957). Conditions: HepG2 Attagene CIS-FACTORIAL PXRE reporter, mRNA; actives raise or lower the signal. In outline: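 Bidirectional activity, baselined to DMSO, derived from reporter mRNA fluorescence (RT-PCR plus capillary electrophoresis) in HepG2 cells bearing cis-promoter reporter units, 24 h exposure.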

A short description of assay [3]: ATG_PPRE_CIS: Attagene CIS-FACTORIAL HepG2 Assay for human Peroxisome Proliferator-activated Response Element (PPRE) (AID 2282958). The following applies: HepG2 PPRE cis-element reporter, Attagene transcription factor profiling; actives raise or lower the signal. An outline of the steps:
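Read-out: fluorescent reporter mRNA fragments resolved by capillary electrophoresis after RT-PCR. HepG2 cells carried transiently transfected PPRE-driven cis reporter constructs and were dosed for 24 h; gain or loss of signal fitted relative to DMSO.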

The nature of assay [4]: ATG_RORE_CIS: Attagene CIS-FACTORIAL HepG2 Assay for human RAR-related Orphan Receptor Element (RORE) (AID 2282959). Conditions: HepG2 Attagene cis-factorial RORE reporter, mRNA; actives raise or lower the signal. In outline:
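Readout: fluorescent reporter mRNA by RT-PCR plus capillary electrophoresis, 24 h after dosing transfected HepG2 cells. Endogenous transcription factor activity on a cis promoter element is measured. Gain or loss of signal fitted against DMSO.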

Assay [5] is described as follows: ATG_Sox_CIS: Attagene CIS-FACTORIAL HepG2 Assay for human SRY-box transcription factor (SOX) (AID 2282960). The following applies: HepG2 Attagene cis-factorial SOX reporter, mRNA; actives raise or lower the signal. An outline of the steps: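 Read-out: fluorescent RT-PCR products of SOX1-linked reporter transcripts resolved by capillary electrophoresis, fitted bidirectionally against DMSO. Transiently transfected HepG2 cells, 24 h after chemical exposure, endogenous transcription factor activity.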

In assay [6] the target is Transcription factor Sp1 (Homo sapiens) (UniProt P08047). Nature of the assay: ATG_Sp1_CIS: Attagene CIS-FACTORIAL HepG2 Assay for human Specificity Protein 1 (Sp1) (AID 2282961). Conditions: HepG2 Sp1 cis-reporter transcription, actives raise or lower the signal. An outline of the steps: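 Read-out: fluorescence of 6-FAM-labeled, HpaI-digested RT-PCR products separated by capillary electrophoresis. HepG2 cells carried transfected cis-element reporter units and were exposed to chemicals for 24 h; gain or loss of signal fitted relative to DMSO.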

The nature of assay [7]: ATG_SREBP_CIS: Attagene CIS-FACTORIAL HepG2 Assay for human Sterol Regulatory Element Binding (SREBP) (AID 2282962). The following applies: HepG2 Attagene cis-factorial SREBP reporter, mRNA; actives raise or lower the signal. An outline of the steps: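 In this cis-format assay, HepG2 liver cells express reporters controlled by promoter elements responsive to native transcription factors. Exposure lasts 24 h; reporter mRNA fluorescence from capillary electrophoresis gives the signal, fitted bidirectionally against DMSO.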

Assay [8] deals with Signal transducer and activator of transcription 3 (Homo sapiens) (UniProt P40763). Put plainly: ATG_STAT3_CIS: Attagene CIS-FACTORIAL HepG2 Assay for human Signal Transducer and Activator of Transcription 3 (STAT3) (AID 2282963). Conditions: HepG2, Attagene cis-factorial STAT3 reporter transcription; actives raise or lower the signal. In outline:
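HepG2, MRTU-transfected, 24 h dosing. RNA → RT → PCR → FAM label → HpaI → CE. Bidirectional fit vs DMSO.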

Assay [9] can be described thus: ATG_TA_CIS: Attagene CIS-FACTORIAL HepG2 Assay for human TA Basal Promoter (AID 2282964). The following applies: HepG2 Attagene CIS-factorial TA basal promoter reporter; actives raise or lower the signal. An outline of the steps:
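HepG2 cells transiently transfected with multiplexed cis-promoter reporter units, dosed 24 h. Reporter mRNA measured by RT-PCR, 6-FAM labelling, HpaI digestion and capillary electrophoresis; bidirectional fit versus DMSO baseline, serving as background control.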

Assay [10] can be described thus: ATG_TCF_b_cat_CIS: Attagene CIS-FACTORIAL HepG2 Assay for human T-Cell-Factor with beta-catenin (TCF/b-cat) (AID 2282965). The following applies: HepG2 TCF/beta-catenin cis-reporter transcription, actives raise or lower the signal. In outline: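 HepG2 cells transiently transfected with multiple cis-promoter-regulated reporter transcription units, so endogenous transcription factor activity is measured. Reporter mRNA read 24 hours after dosing by RT-PCR, fluorescent labelling and capillary electrophoresis; bidirectional fitting against DMSO.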

Assay [11] in a line: ATG_TAL_CIS: Attagene CIS-FACTORIAL HepG2 Assay for human TAL Basal Promoter (AID 2282966).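 Also: background control endpoint measuring basal TAL promoter reporter mRNA not a specific factor.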 The following applies: HepG2 Attagene cis-factorial TAL promoter reporter; actives raise or lower the signal. An outline of the steps: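 Human hepatoma HepG2 cells, transfected with promoter-regulated reporter units, were treated 24 h. Reporter transcript levels, measured through RT-PCR and capillary electrophoresis, were fitted for gain or loss relative to DMSO.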

Assay [12] can be described thus: ATG_VDRE_CIS: Attagene CIS-FACTORIAL HepG2 Assay for human Vitamin D Receptor Element (VDRE) (AID 2282968). Conditions: HepG2 VDRE cis-reporter transcription, actives raise or lower the signal. An outline of the steps:
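Steps: transfect HepG2 with multiple reporter transcription units; dose chemicals 24 h; isolate RNA; RT-PCR; label with 6-FAM primer extension; HpaI digest; capillary electrophoresis. Curves fitted both directions against DMSO.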

In assay [13] the target is Nuclear receptor subfamily 1 group I member 3 (Homo sapiens) (UniProt Q14994). Nature of the assay: ATG_CAR_TRANS: Attagene TRANS-FACTORIAL HepG2 Assay for human Constitutive Androstane Receptor (CAR) (AID 2282969; active = hit-call score of the fitted dose curve at least 0.9, where 1 is the maximum;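 also: activators raise reporter mRNA above DMSO so AC50 marks induction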). Conditions: HepG2 Attagene TRANS-FACTORIAL CAR reporter. An outline of the steps: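 Steps: transient transfection of HepG2 with multiple GAL4-UAS reporter units; 24 h compound incubation; RNA isolation, RT-PCR, 6-FAM primer extension, HpaI digest; capillary electrophoresis. Gain-of-signal relative to DMSO negative control.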

Assay [14] concerns the target Steroid hormone receptor ERR1 (Homo sapiens) (UniProt P11474). Put plainly: ATG_ERRa_TRANS: Attagene TRANS-FACTORIAL HepG2 Assay for human Estrogen-Related Receptor alpha (ERRa) (AID 2282971; active = hit-call score of the fitted dose curve at least 0.9, where 1 is the maximum). Conditions: HepG2 Attagene TRANS reporter, ERRa transactivation. In outline:
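Signal gain relative to DMSO for an ERRa-Gal4 chimeric receptor, read as reporter mRNA by RT-PCR/capillary electrophoresis. Human HepG2 liver cells, transient multiplex reporter transfection, 24 h chemical exposure.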

Assay [15] addresses X-box-binding protein 1 (Homo sapiens) (UniProt P17861). Put plainly: ATG_Xbp1_CIS: Attagene CIS-FACTORIAL HepG2 Assay for human X-box Binding Protein 1 (XBP1) (AID 2282972). Conditions: HepG2 XBP1 cis-element reporter, Attagene multiplex; actives raise or lower the signal. An outline of the steps: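 Changes in reporter transcript abundance, read by RT-PCR and capillary electrophoresis, reflect endogenous transcription factor activity. Transfected HepG2 cells received compound for 24 hours; DMSO defined baseline for bidirectional analysis.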

A short description of assay [16]: ATG_M_19_TRANS: Attagene TRANS-FACTORIAL HepG2 Assay for M19 Transcription Factor (Internal Marker) (AID 2282974; active = hit-call score of the fitted dose curve at least 0.9, where 1 is the maximum). Conditions: HepG2 Attagene TRANS-FACTORIAL M19 internal marker reporter. An outline of the steps: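 24 h chemical exposure of transiently transfected HepG2 (MRTU library). RNA → oligo(dT) RT → PCR → 6-FAM labelling → HpaI cut → CE fluorescence. Positive-direction fit vs DMSO baseline; background internal-marker readout.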

Assay [17] is described as follows: ATG_GAL4_TRANS: Attagene TRANS-FACTORIAL HepG2 Assay for GAL4 (Internal Marker) (AID 2282976; active = hit-call score of the fitted dose curve at least 0.9, where 1 is the maximum). The following applies: HepG2 Attagene TRANS GAL4 internal marker reporter. In outline:
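Liver HepG2 line bearing multiplexed GAL4-UAS reporter constructs; 24 h chemical treatment. Transcripts were quantified as fluorescent fragments on capillary electrophoresis after RT-PCR and HpaI cut, with activity fitted upward from DMSO.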

In assay [18] the target is Estrogen-related receptor gamma (Homo sapiens) (UniProt P62508). Nature of the assay: ATG_ERRg_TRANS: Attagene TRANS-FACTORIAL HepG2 Assay for human Estrogen-Related Receptor gamma (ERRg) (AID 2282977; active = hit-call score of the fitted dose curve at least 0.9, where 1 is the maximum;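 also: hits increase reporter signal over DMSO so potencies reflect activators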). Conditions: HepG2 Attagene TRANS reporter, ERRg transactivation. An outline of the steps:
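Exogenous NR-Gal4 chimera activity measured as reporter transcript induction after 24 h in transiently transfected HepG2 cells. RNA reverse-transcribed, PCR-amplified, 6-FAM-labelled and resolved by capillary electrophoresis; increase over DMSO baseline.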

Assay [19] is described as follows: ATG_TGFb_CIS: Attagene CIS-FACTORIAL HepG2 Assay for human Transforming Growth Factor (TGF) (AID 2282967). The following applies: HepG2 Attagene CIS TGFb reporter, mRNA transcription; actives raise or lower the signal. An outline of the steps: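 HepG2 cells transiently transfected with cis-promoter-driven multiplexed reporter units; 24 h compound exposure. Reporter mRNA measured by RT-PCR, 6-FAM labeling, HpaI digestion and capillary electrophoresis; bidirectional fit versus DMSO baseline.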

The target of assay [20] is Estrogen receptor (Homo sapiens) (UniProt P03372). Nature of the assay: ATG_ERa_TRANS: Attagene TRANS-FACTORIAL HepG2 Assay for human Estrogen Receptor alpha (ERa) (AID 2282970; active = hit-call score of the fitted dose curve at least 0.9, where 1 is the maximum). The following applies: HepG2 Attagene TRANS ERa GAL4 reporter, mRNA. In outline: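 Signal derives from fluorescence of labelled reporter PCR fragments separated by capillary electrophoresis. HepG2 cells transiently carrying multiple GAL4-UAS reporter units were treated 24 hours, and induction above DMSO baseline was fitted as activity.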

Molecules are shown by their SMILES. Records with an inconclusive call do not appear. Activity calls are given as the source filed them. The calls were made as follows, unless noted: active = hit-call score of the fitted dose curve at least 0.9, where 1 is the maximum; inactive = score below 0.9.

Chain of X-box-binding protein 1 (Homo sapiens) (P17861 whole entry, looked up): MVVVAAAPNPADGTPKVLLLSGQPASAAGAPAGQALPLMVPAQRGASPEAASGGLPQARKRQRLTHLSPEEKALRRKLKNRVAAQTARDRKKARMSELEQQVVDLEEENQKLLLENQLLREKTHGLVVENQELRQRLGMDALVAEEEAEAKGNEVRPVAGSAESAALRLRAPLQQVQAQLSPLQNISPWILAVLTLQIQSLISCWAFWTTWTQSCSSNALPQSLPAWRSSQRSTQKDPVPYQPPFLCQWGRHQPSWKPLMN
Chain of Estrogen-related receptor gamma (Homo sapiens) (P62508 whole entry, looked up, the tested form may be a part): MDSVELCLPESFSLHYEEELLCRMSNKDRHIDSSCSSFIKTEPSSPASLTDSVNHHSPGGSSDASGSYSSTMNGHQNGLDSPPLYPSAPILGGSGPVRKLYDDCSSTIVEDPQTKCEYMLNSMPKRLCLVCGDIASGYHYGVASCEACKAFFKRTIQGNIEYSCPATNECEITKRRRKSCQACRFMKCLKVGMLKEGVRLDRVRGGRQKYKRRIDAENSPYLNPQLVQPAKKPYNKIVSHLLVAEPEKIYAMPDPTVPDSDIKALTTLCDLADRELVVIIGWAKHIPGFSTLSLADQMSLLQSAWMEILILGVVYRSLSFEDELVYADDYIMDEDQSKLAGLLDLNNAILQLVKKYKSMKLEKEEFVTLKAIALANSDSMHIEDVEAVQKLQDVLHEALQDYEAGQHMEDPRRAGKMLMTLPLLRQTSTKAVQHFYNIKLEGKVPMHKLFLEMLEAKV
Chain of Signal transducer and activator of transcription 3 (Homo sapiens) (P40763 whole entry, looked up): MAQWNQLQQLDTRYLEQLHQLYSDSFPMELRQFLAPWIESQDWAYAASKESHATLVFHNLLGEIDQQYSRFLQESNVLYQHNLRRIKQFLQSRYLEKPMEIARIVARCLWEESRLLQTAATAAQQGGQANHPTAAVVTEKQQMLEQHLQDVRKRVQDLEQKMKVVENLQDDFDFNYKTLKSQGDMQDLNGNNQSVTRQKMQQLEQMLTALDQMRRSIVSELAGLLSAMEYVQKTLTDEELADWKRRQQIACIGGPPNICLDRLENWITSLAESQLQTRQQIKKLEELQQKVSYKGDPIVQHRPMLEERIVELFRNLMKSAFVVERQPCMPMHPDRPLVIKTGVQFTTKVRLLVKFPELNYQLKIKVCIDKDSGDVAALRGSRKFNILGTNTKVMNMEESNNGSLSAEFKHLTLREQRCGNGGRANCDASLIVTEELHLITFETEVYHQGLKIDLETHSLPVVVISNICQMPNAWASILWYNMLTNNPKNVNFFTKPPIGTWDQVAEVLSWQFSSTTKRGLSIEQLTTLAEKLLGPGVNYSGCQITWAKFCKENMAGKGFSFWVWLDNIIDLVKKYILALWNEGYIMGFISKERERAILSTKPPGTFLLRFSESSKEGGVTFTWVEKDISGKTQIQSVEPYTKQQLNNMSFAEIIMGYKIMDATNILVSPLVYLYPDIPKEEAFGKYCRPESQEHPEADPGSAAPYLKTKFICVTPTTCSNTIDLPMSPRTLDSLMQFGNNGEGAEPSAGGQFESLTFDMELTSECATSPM
Chain of Transcription factor Sp1 (Homo sapiens) (P08047 whole entry, looked up): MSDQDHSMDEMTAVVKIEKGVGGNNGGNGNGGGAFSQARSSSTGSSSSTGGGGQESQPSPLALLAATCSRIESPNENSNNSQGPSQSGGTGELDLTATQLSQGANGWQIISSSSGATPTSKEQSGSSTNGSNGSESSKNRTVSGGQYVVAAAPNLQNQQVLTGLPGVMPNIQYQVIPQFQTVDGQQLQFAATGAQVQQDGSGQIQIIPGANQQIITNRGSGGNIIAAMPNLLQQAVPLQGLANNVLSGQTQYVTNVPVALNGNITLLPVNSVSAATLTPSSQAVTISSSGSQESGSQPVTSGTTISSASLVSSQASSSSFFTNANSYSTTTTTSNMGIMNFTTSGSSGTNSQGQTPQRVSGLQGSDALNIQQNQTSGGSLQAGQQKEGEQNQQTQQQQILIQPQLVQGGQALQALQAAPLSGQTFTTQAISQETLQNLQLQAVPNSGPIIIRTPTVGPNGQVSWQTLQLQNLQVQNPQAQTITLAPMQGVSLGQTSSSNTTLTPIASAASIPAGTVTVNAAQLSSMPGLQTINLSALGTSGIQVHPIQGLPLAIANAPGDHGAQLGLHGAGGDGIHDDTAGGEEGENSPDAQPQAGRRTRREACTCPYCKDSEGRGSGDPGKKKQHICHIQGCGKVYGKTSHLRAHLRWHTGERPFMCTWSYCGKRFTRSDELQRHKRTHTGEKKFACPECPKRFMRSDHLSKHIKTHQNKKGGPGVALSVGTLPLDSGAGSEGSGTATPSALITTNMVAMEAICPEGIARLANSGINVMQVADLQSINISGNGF
Chain of Paired box protein Pax-6 (Homo sapiens) (P26367 whole entry, looked up): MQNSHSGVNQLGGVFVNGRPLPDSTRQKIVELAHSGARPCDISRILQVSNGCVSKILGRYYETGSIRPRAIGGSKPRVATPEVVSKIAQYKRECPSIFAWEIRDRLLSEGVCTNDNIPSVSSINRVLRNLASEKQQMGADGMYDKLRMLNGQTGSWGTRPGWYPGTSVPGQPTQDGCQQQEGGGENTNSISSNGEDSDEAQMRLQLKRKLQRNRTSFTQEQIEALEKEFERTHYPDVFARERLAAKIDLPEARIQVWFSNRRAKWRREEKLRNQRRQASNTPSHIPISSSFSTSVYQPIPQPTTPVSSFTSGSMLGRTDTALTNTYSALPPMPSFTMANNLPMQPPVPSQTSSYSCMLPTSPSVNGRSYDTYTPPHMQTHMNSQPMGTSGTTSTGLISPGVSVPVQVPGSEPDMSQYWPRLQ
Chain of Nuclear receptor subfamily 1 group I member 3 (Homo sapiens) (Q14994 whole entry, looked up, the tested form may be a part): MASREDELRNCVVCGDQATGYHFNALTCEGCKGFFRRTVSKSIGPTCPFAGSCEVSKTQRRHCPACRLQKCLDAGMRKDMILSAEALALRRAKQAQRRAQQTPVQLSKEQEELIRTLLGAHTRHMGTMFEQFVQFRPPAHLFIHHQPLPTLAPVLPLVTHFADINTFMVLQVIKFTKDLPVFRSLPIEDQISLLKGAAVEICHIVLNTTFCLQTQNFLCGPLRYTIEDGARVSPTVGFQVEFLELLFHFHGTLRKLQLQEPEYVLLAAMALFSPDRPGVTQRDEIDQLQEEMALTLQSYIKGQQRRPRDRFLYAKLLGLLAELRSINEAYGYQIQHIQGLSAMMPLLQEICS
Chain of Estrogen receptor (Homo sapiens) (P03372 whole entry, looked up, the tested form may be a part): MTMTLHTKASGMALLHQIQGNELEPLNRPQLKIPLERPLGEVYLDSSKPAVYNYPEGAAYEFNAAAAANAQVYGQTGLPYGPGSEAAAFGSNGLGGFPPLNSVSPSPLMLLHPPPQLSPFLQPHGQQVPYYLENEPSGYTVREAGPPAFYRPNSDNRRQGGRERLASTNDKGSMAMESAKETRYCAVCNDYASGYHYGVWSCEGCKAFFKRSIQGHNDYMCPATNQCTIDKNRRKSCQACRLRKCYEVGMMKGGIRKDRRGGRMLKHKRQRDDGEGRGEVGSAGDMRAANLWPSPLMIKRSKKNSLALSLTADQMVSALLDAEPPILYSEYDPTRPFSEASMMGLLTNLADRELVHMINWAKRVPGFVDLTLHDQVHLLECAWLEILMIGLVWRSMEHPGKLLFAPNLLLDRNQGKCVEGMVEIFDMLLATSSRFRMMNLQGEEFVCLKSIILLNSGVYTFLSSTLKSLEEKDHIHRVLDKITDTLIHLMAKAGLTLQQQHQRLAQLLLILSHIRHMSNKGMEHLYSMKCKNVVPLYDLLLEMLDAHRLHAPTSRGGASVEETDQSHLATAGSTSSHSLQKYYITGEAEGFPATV
Chain of Steroid hormone receptor ERR1 (Homo sapiens) (P11474 whole entry, looked up, the tested form may be a part): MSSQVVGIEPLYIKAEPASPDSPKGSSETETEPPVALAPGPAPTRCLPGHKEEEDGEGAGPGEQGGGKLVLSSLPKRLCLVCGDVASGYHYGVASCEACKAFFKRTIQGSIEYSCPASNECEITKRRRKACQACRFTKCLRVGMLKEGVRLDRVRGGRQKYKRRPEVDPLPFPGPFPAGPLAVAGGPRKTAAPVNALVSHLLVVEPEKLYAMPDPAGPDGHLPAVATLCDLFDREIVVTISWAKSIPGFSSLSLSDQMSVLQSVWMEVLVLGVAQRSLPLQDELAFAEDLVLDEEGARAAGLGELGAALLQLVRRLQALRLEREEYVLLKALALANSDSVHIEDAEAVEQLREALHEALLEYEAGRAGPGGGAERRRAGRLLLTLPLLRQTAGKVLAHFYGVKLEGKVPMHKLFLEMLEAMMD

For `Cc1cc(C)c(C)c(C)c1`, the result in assay [1], in assay [2], in assay [3], in assay [4], in assay [5] and in assay [6] was inactive. Moreover, the result in assay [7], in assay [8], in assay [9], in assay [10], in assay [11] and in assay [12] was inactive. The compound was called inactive in assay [13], in assay [14], in assay [15], in [16], in assay [17] and in [18].
Turning to `O=c1cc[nH]c(=S)[nH]1`, the outcome in assay [1], in [2], in assay [3], in assay [4], in assay [5] and in assay [6] was inactive. For the same compound, the compound was called inactive in assay [7], in [8], in assay [9], in assay [10], in assay [11] and in [19]. Moreover, the compound was called inactive in assay [20], in assay [14], in [15] and in [18].
With `CN1C(=O)N(C)C(O)C1O` (stereo not drawn), the compound was classed as inactive in [1], in assay [2], in assay [3], in [4], in assay [5] and in assay [6]. The call in assay [7], in assay [8], in [9], in [10], in assay [11] and in assay [12] was inactive. The compound was classed as inactive in assay [13], in assay [20], in assay [15], in assay [16] and in assay [17].
`COC(=O)c1sccc1S(N)(=O)=O`: the compound was classed as inactive in [1], in assay [3], in assay [4], in assay [5], in assay [6] and in assay [7]. Also, the call in assay [8], in assay [9], in [10], in assay [15], in [16] and in assay [18] was inactive. Further, the AC50 in assay [2] was 79.3 µM (active).
On to `NNC(=O)c1cccc(C(=O)NN)c1`, for which the compound was called inactive in assay [1], in assay [2], in assay [3], in assay [4], in [5] and in assay [6]. Moreover, the result in assay [7], in assay [8], in [10], in [11], in assay [19] and in [12] was inactive. Also, the compound was called inactive in [15] and in [17].

As usually defined, the AC50 is the concentration giving half of the maximal activity seen.
